Entries with a potency or affinity are not part of this list.
These compounds were tested against Protein S100-A4 (Homo sapiens) (UniProt P26447) (assay: human S100A4 peptide interaction inhibition curves – biochemical, fluorescence polarization, cherry-picked hits, dose response (AID 687001;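 also: 0% = DMSO neutral control wells and -100% = TFP positive control wells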)). Conditions: FP, S100A4/TAMRA-myosin IIA peptide binding; series mostly up to 11 µM; activity change, negative = inhibition: at the top concentration;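 active = signal-lowering compounds whose fitted half-maximal concentration is at or below twice the top tested dose in every run; inconclusive = runs disagree, flat 30 to 70% inhibition, or poor curve fit; inactive = the rest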.
Protein S100-A4 (Homo sapiens), sequence (P26447 whole entry, looked up): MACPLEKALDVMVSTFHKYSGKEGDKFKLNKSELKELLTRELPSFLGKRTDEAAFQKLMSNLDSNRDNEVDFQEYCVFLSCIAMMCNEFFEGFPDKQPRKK

Activity change, negative = inhibition, inactive:
CON(C)S(=O)(=O)c1cccc(C(=O)Nc2cccc(S(=O)(=O)NC3=NCCCCC3)c2)c1 5.62%
CCc1nn2c(=O)cc(COc3ccc(NC(=O)c4ccco4)cc3)nc2s1 27.9%
Cc1ccc(S(=O)(=O)Nc2ccccc2F)cc1C(=O)OC(C)C(=O)N1CCOCC1 (centres undefined) 0.959%
C[C@@H]1CN([C@H](C)CO)C(=O)c2cc(NS(=O)(=O)c3ccc(F)cc3)ccc2O[C@@H](C)CCCCO[C@@H]1CN(C)C(=O)NC1CCCCC1 14%
CC(C)(C)c1cc[n+](-c2[nH]c(=O)sc2/C=N/N=C(\[O-])c2ccccc2)cc1 0.307%
CC=Cc1ccc2n(c1=O)C[C@H]1[C@H](CO)[C@@H](C(=O)NCC3CC3)[C@@H]2N1Cc1cccnc1 (mixture of isomers) 1.13%
CCc1ccc(C(=O)COC(=O)c2ccco2)cc1 -1.4%
CN(C)c1ccc(/C=C(\C#N)C(=O)OCC(=O)N(C)C2CCS(=O)(=O)C2)cc1 (centres undefined) 128% [at 2.6 µM]
CCC(c1nc2ccccc2[nH]1)n1c(-c2cccnc2)nc2ccccc21 (centres undefined) -4.62%
C[C@@H]1CN([C@@H](C)CO)C(=O)c2cccc(NC(=O)C3CCOCC3)c2O[C@@H]1CN(C)Cc1ccc(C(=O)Nc2ccccc2N)cc1 20.1%
CO[C@@H]1CN(C)C(=O)c2cc(NS(=O)(=O)CC(F)(F)F)ccc2OC[C@@H](C)N(C)C[C@H]1C 5.53%
NS(=O)(=O)c1ccc(NC(=O)COC(=O)CCCN2C(=O)c3cccc4cccc(c34)C2=O)cc1 26.3%
CCOc1ccc(NC(=O)CN(C)C(=O)c2cccc3ccccc23)cc1OCC -1.35%
Cc1cc(=O)oc2c(C)c(OCC(=O)N3CCN(C(=O)C4COc5ccccc5O4)CC3)ccc12 (centres undefined) -3.19%
COCc1cc(=O)[nH]c(SCC(=O)N2CCOCC2)n1 -5.53%
S=c1[nH]nc(-c2cc(-c3ccsc3)n[nH]2)n1-c1ccccc1 6.13%
COCCCNC(=O)c1ccc2sc([C@@H]3O[C@H](CO)[C@H](O)[C@H](O)[C@H]3O)nc2c1 -2.29%
Cc1ccc(S(=O)(=O)NCC[C@@H]2CC[C@@H](NC(=O)C3CCOCC3)[C@H](CO)O2)cc1 -1.78%
O=C(C[C@@H]1CC[C@@H](NC(=O)Cc2cccnc2)[C@H](CO)O1)Nc1ccc(-c2ccccc2)cc1 0.256%
CC(C)CC#Cc1cnc2c(c1)C(=O)N([C@H](C)CO)C[C@@H](C)[C@H](CN(C)S(C)(=O)=O)O2 -5.08%
Cc1ccc(N2CCN(C(=O)c3[nH]c(C(F)(F)F)nc3-c3ccccc3)CC2)cc1 -4.62%
CN(CCC#N)C(=O)COC(=O)[C@H](Cc1ccccc1)N1C(=O)c2ccccc2C1=O 1.05%
C[C@H]1CN([C@@H](C)CO)C(=O)c2cc(Br)cnc2O[C@H]1CN(C)C(=O)c1ccccc1F 3.92%
COC(=O)C[C@@H]1CC[C@H]2[C@H](COc3ccc(NS(=O)(=O)c4ccc(C)cc4)cc3C(=O)N2C)O1 8.48%
